Measured values taken from the supplement of paper PMC8007513.
Structures can show the parent of a compound that is named as a salt. ± gives the standard error. About 75 (6%) of roughly 1,300 compounds showed an effect of 50% or more. The full list was thinned out, with strong results kept by preference.

Test system: Trichoderma virens ATCC 9645
Assay: growth yield (OD600) relative to untreated control; higher = less growth inhibition
Conditions: compound concentration: 100 uM
Outline: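 Growth appears as means of duplicate screens, relative to the control containing neither agent. To obtain it, OD600 was read on a BioTek EL800 at 40 h and 72 h. The cultures were 100 μl aliquots in 96-well plates at 30 °C, holding Trichoderma virens ATCC 9645 spores at 15,000 spores ml^−1 in potato dextrose broth, library compounds at 100 μM final, and, in some wells, a biocide at 200 ng ml^−1.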

Row | SMILES | growth yield (40 h) | growth yield (72 h)
1 | CCCCCC[C@H]1C(=O)O[C@H](C)[C@H](NC(=O)c2cccc(NC=O)c2O)C(=O)O[C@@H](C)[C@@H]1OC(=O)CC(C)C [Antimycin A] | 27.5 ± 1.1% | 49.6 ± 2.6%
2 | C=CCC1(CC(C)C)C(=O)NC(=O)NC1=O [Butalbital] | 98.2% | 96.5%
3 | CN[C@@H]1[C@@H](O)[C@@H](O[C@@H]2[C@@H](O)[C@H](O[C@H]3O[C@H](CN)CC[C@H]3N)[C@@H](N)C[C@H]2N)OC[C@]1(C)O.CN[C@@H]1[C@@H](O)[C@@H](O[C@@H]2[C@@H](O)[C@H](O[C@H]3O[C@H]([C@@H](C)N)CC[C@H]3N)[C@@H](N)C[C@H]2N)OC[C@]1(C)O.CN[C@@H]1[C@@H](O)[C@@H](O[C@@H]2[C@@H](O)[C@H](O[C@H]3O[C@H]([C@@H](C)NC)CC[C@H]3N)[C@@H](N)C[C@H]2N)OC[C@]1(C)O [Gentamicine sulfate] | 101% | 97.3%
4 | CC(=O)OCC1=C(C(=O)O)N2C(=O)[C@@H](N)[C@H]2SC1 [Cephalosporanic acid, 7-amino] | 105 ± 5.7% | 107 ± 6.2%
5 | CC[C@H](C)[C@H]1O[C@]2(C=C[C@@H]1C)C[C@@H]1C[C@@H](C/C=C(\C)[C@@H](O[C@H]3C[C@H](OC)[C@@H](O[C@H]4C[C@H](OC)[C@@H](O)[C@H](C)O4)[C@H](C)O3)[C@@H](C)/C=C/C=C3\CO[C@@H]4[C@H](O)C(C)=C[C@@H](C(=O)O1)[C@]34O)O2.CO[C@H]1C[C@H](O[C@H]2[C@H](C)O[C@@H](O[C@@H]3/C(C)=C/C[C@@H]4C[C@@H](C[C@]5(C=C[C@H](C)[C@@H](C(C)C)O5)O4)OC(=O)[C@@H]4C=C(C)[C@@H](O)[C@H]5OC/C(=C\C=C\[C@@H]3C)[C@]54O)C[C@@H]2OC)O[C@@H](C)[C@@H]1O [Avermectin B1] | 107 ± 5.6% | 105 ± 2.3%
6 | Oc1cc(Cl)ccc1Oc1ccc(Cl)cc1Cl [Triclosan] | 6.99 ± 4.1% | 3.25 ± 0.1%
7 | O=C(CCCN1CCC(n2c(=O)[nH]c3ccccc32)CC1)c1ccc(F)cc1 [Benperidol] | 102 ± 5.2% | 99.9 ± 7.2%
8 | COc1cccc(C2(O)CCCCC2CN(C)C)c1 (stereo not given) [Tramadol hydrochloride] | 101 ± 1.3% | 99.8 ± 2.1%
9 | C[C@@H]1C[C@@H]([C@H](O)CC2CC(=O)NC(=O)C2)C(=O)[C@@H](C)C1 [Cycloheximide] | 46.7 ± 7.3% | 75.5 ± 5.5%
10 | NC(=O)OCCCc1ccccc1 [Phenprobamate] | 104 ± 6.3% | 101 ± 4.6%
11 | CCCC(C)C1(CC)C(=O)NC(=O)NC1=O (stereo not given) [Pentobarbital] | 101.3 ± 0.95% | 102 ± 1.7%
12 | CCNCC(O)c1cccc(O)c1 (stereo not given) [Etilefrine hydrochloride] | 105 ± 3% | 103.1 ± 0.94%
13 | CNCC(O)c1ccc(O)cc1 (racemic) [(+,-)-Synephrine] | 105 ± 4.3% | 100 ± 2.3%
14 | CCN(CC)C(C)C(=O)c1ccccc1 (stereo not given) [Amfepramone hydrochloride] | 102 ± 3% | 99 ± 3.1%
15 | CCC(=O)O[C@@](Cc1ccccc1)(c1ccccc1)[C@@H](C)CN(C)C [Levopropoxyphene napsylate] | 106 ± 2.9% | 103 ± 3.4%
16 | C#CCN(C)[C@H](C)Cc1ccccc1 [Selegiline hydrochloride] | 102 ± 1.4% | 104 ± 5%
17 | NCC(CC(=O)O)c1ccc(Cl)cc1 (racemic) [Baclofen (R,S)] | 105 ± 4.1% | 105 ± 4.7%
18 | CC1OC(OC2/C=C/C=C/C=C/C=C/CC/C=C/C=C/[C@H](C)[C@@H](O)[C@@H](C)[C@H](C)OC(=O)CC(O)CC(O)CC(O)CCC(O)C(O)C[C@]3(O)CC(O)C(C(=O)O)C(C2)O3)C(O)C(N)C1O (stereo not given in full) [Nystatine] | 97.4 ± 5.6% | 107.3 ± 0.94%
19 | C[C@]12C/C(=C/O)C(=O)C[C@@H]1CC[C@@H]1[C@@H]2CC[C@@]2(C)[C@H]1CC[C@]2(C)O [Oxymetholone] | 96.9 ± 9.2% | 91.5 ± 4.8%
20 | O=C([O-])c1ccccc1-c1c2cc(Br)c(=O)cc-2oc2[c]([Hg+])c([O-])c(Br)cc12.[Na+].[Na+].[OH-] [Merbromin] | 2.54 ± 0.95% | 2.2 ± 0.94%
